Apoferritin bind = qHTS Assay for Identification of Novel General Anesthetics; Potency, µM (series often up to 77.5 µM), inactives show at the top dose activity change, negative = displacement, most hits filed as inhibitors; 0.074% of 350,000 active; AID 485281, 2010; apoferritin/1-aminoanthracene competitive binding, fluorescence; Ferritin light chain (Equus caballus), P02791; further: on the % scale 0 is the no-effect control and ±100 the full control effect; nearly all actives have a fitted effect of over 20% in size
Target sequence (P02791 2-175 limits assumed): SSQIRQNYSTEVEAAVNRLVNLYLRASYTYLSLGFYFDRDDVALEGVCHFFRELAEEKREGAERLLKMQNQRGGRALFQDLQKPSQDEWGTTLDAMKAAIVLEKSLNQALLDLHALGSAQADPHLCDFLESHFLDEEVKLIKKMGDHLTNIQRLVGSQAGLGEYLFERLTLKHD
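10 uM apoferritin + 50% sat. 1-AMA, PBS; cpd 10 min RT; Ex380/Em535 endpoint; normalized to free probe vs complex; 4-param Hill fit; propofol titration as pos. ctrl.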
GRP78 ERSR act = qHTS for Inducers of the Endoplasmic Reticulum Stress Response (ERSR) in Human Glioma: qHTS | 0.02% of 420,000 active | AID 602332, 2012 | U87-MG GRP78 promoter luciferase reporter, 16 h | Potency, µM, for the others: at the highest dose activation, usual class: activators; further: series mostly up to about 76 µM; % of control where 0% means no effect; nearly all actives have a fitted effect of over 35% in size
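Stably transfected U87-MG human glioma cells carrying a GRP78-based luminescent sensor were seeded at 1000 cells/well, pin-dosed with compounds and incubated 16 h. Luciferase reagent was then added, and end-point luminescence was read after 10 min at room temperature.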
12-LOX inh = Primary qHTS assay for inhibitors of human arachidonate 12S-lipoxygenase (ALOX12): Round 2. 1.1% of 580,000 active. Potency, µM (doses to about 108 µM), for inactives: at the top dose activity change, negative = inhibition, usual class: inhibitors. purified 12hLO, xylenol orange hydroperoxide absorbance; further: on the % scale 0 is the no-effect control and ±100 the full control effect
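Hydroperoxide product was detected by ferrous iron/xylenol orange as the 573 to 405 nm absorbance ratio. Arachidonic acid at 40 uM (final) was turned over for 30 min at room temperature by 150 nM human 12hLO, pH 7.0 Hepes buffer, after 15 min compound preincubation.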
mIDH1 inhibitor = qHTS for Inhibitors of mutant isocitrate dehydrogenase 1 (IDH1): qHTS; Isocitrate dehydrogenase [NADP] cytoplasmic (Homo sapiens), O75874; IDH1-R132H enzyme, NADPH consumption, diaphorase/resazurin fluorescence; Potency, µM (highest dose often 76.6 µM), for inactives: at the top dose activity change, negative = inhibition, most hits filed as inhibitors; 0.093% of 390,000 active; further: on the % scale 0 is the no-effect control and ±100 the full control effect; nearly all actives have a fitted effect of over 65% in size
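IDH1-R132H (0.5 ug/mL) preincubated 30 min with compound, then NADPH (0.016 mM) and alpha-KG (2 mM) added; 80 min at RT, pH 7.5. Remaining NADPH coupled via diaphorase/resazurin to fluorescence (540/590 nm); concentration-response curves normalized to no-enzyme control.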
TrxR1 substrate = qHTS Assay for Substrates of Mammalian Selenoprotein Thioredoxin Reductase 1 (TrxR1): qHTS | Thioredoxin reductase 1, cytoplasmic (Rattus norvegicus), O89049 | 0.01% of 390,000 active | purified TrxR1 substrate turnover, NADPH consumption readout | AID 588456, 2011 | Potency, µM (top dose mostly 114 µM), for the others: at the highest dose activity change, negative = substrate turnover; further: on the % scale 0 is the no-effect control and ±100 the full control effect; nearly all actives have a fitted effect of over 50% in size
Target sequence (O89049 whole entry, looked up): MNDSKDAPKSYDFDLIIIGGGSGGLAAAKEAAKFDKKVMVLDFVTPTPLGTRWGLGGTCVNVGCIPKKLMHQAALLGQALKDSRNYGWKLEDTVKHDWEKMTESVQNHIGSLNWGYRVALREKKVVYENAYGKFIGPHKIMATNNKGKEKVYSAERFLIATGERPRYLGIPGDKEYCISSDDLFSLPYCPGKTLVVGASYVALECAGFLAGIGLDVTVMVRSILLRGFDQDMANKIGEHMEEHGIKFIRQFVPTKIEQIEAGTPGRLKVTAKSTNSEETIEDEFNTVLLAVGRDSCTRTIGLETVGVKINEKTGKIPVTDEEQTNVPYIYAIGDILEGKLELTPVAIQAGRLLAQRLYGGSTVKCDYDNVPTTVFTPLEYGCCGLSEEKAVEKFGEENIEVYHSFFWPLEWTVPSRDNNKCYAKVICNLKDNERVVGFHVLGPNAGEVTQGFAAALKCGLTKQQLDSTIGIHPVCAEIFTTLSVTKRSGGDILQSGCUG
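Rat TrxR1, dispensed at 90 nM, was prereduced with 400 uM NADPH (final) for 5 min at ~22 deg C, then incubated with compound 15 min before 400 uM selenite. A first-read NADPH fluorescence drop versus no-compound background flagged substrates.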
rTrxR1 inhibitor = qHTS Assay for Inhibitors of Mammalian Selenoprotein Thioredoxin Reductase 1 (TrxR1): qHTS; Thioredoxin reductase 1, cytoplasmic (Rattus norvegicus), O89049; 1% of 390,000 active; recombinant rTrxR1, NADPH fluorescence consumption, selenite substrate; Potency, µM (series often up to 114 µM), for the others: at the highest dose activity change, negative = inhibition, hits mostly inhibitors; further: on the % scale 0 is the no-effect control and ±100 the full control effect; nearly all actives have a fitted effect of over 65% in size
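Rat TrxR1 (90 nM in the dispensed reagent) was pre-reduced with 400 uM NADPH for 5 min at room temperature, then incubated with compound for 15 min. After 400 uM selenite was added, NADPH fluorescence (Ex 340/Em 450 nm) was followed for 8 min.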
Active calls of the source: *; [ ] = another dose, or the depositor's remark. In the library only some 1.7% were active in any assay of this set; here they are far more common. The call rests on the fitted dose curve; in most records, active means well fitted curve in the direction sought with a large enough effect; inconclusive means small, poorly fitted or top-dose-only effect, or another doubt; inactive means no such curve, though single readings can be large; an effect the other way counts as inactive or inconclusive. Potency means the concentration at half of the fitted maximal effect.

Results for Cc1cc(C)n2nc(C(=O)OCC(=O)c3ccccc3Cl)nc2n1 ?
GRP78 ERSR act: -1%; 12-LOX inh: -14%; mIDH1 inhibitor: 3%; TrxR1 substrate: -9%; rTrxR1 inhibitor: -13%

Results for O=C1NC2(C(=O)Nc3ccc(Br)cc3)CCC(=O)N2c2ccccc21 (centres undefined) ?
12-LOX inh: -3%

What do the screens show for `Oc1ccc(/C=N/N2CCN(C3c4ccccc4-c4ccccc43)CC2)cc1`?
Apoferritin bind: -15%; GRP78 ERSR act: 1%; 12-LOX inh: -8%; mIDH1 inhibitor: -6%; TrxR1 substrate: 9%; rTrxR1 inhibitor: 21%

How did COc1nccnc1NS(=O)(=O)c1ccc(NC(=S)NC(=O)/C=C/c2ccc(F)cc2)cc1 do in these assays?
Apoferritin bind: -18%; GRP78 ERSR act: -3%; 12-LOX inh: 13µM*; mIDH1 inhibitor: 14%; TrxR1 substrate: -2%; rTrxR1 inhibitor: inconclusive

Results for Cc1nn2c(c1-c1cccnc1N1CCOCC1)N(C(=O)Cc1cccc(Cl)c1)CCC2 ?
12-LOX inh: 2%

What do the screens show for `O=C(CSc1ncnc2ccccc12)Nc1ccccc1-c1ccccc1`?
12-LOX inh: -4%

How did CC/C(C)=N/Nc1cccc([N+](=O)[O-])c1 do in these assays?
Apoferritin bind: -17%; GRP78 ERSR act: 1%; 12-LOX inh: 1.1µM*; mIDH1 inhibitor: -5%; TrxR1 substrate: -2%; rTrxR1 inhibitor: 7%

Results for Cc1cc(NS(=O)(=O)c2ccc(NC(=O)/C=C/c3ccco3)cc2)nc(C)n1 ?
Apoferritin bind: 0%; GRP78 ERSR act: -2%; 12-LOX inh: inconclusive; mIDH1 inhibitor: -1%; TrxR1 substrate: -10%; rTrxR1 inhibitor: 13µM*

What do the screens show for `CC1CCN(C(=O)c2cc3c(ccc4ccccc43)o2)CC1`?
Apoferritin bind: -15%; GRP78 ERSR act: -11%; 12-LOX inh: 45µM*; mIDH1 inhibitor: 7%; TrxR1 substrate: 1%; rTrxR1 inhibitor: 4%

How did CCOC(=O)NC1(NCC(C)C)Oc2ccccc2O1 do in these assays?
Apoferritin bind: -11%; GRP78 ERSR act: inconclusive; 12-LOX inh: inconclusive; mIDH1 inhibitor: -1%; TrxR1 substrate: 5%[57.1 µM]; rTrxR1 inhibitor: inconclusive

Results for CC(=O)NS(=O)(=O)c1ccc(NC(=O)/C=C/c2ccc(C)o2)cc1 ?
Apoferritin bind: -4%; GRP78 ERSR act: 3%; 12-LOX inh: 0%; mIDH1 inhibitor: -5%; TrxR1 substrate: 5%[57.1 µM]; rTrxR1 inhibitor: 16µM*

What do the screens show for `O=C(O)c1cc(N2C(=O)C=CC2=O)cc(N2C(=O)C=CC2=O)c1`?
GRP78 ERSR act: -4%; 12-LOX inh: -24%; mIDH1 inhibitor: -3%; TrxR1 substrate: -3%; rTrxR1 inhibitor: 0.22µM*

What do the screens show for `CCNc1ncc2nc(C)c(=O)n(C[C@H]3CCCO3)c2n1`?
GRP78 ERSR act: -1%; 12-LOX inh: 0%

How did O=C(CSc1ccc(-c2ccco2)nn1)c1cccc([N+](=O)[O-])c1 do in these assays?
Apoferritin bind: -3%; GRP78 ERSR act: -4%; 12-LOX inh: -26%; mIDH1 inhibitor: 5%; TrxR1 substrate: 8%; rTrxR1 inhibitor: 16µM*

Results for Cc1ccc(-c2n[nH]c(-c3ccc(C)cc3)c2C)cc1 ?
12-LOX inh: 7%

Results for COc1ccc(-c2cc(-c3cccc(O)c3)cn3cncc23)cc1 ?
12-LOX inh: 16µM*

Results for COc1ccc2c(COC(=O)c3n[nH]c4ccccc34)cc(=O)oc2c1 ?
Apoferritin bind: 0%; GRP78 ERSR act: -12%; 12-LOX inh: -22%; mIDH1 inhibitor: 2%; TrxR1 substrate: 37%; rTrxR1 inhibitor: 3%[57.1 µM]

How did COc1ccc(-c2noc(CC3CCN(C(=O)c4cc(OC)c(OC)c(OC)c4)CC3)n2)cc1 do in these assays?
12-LOX inh: 15%

Results for CCc1nnsc1C(=O)N(C)CCOc1cccc(Cl)c1 ?
12-LOX inh: 7%

How did N#Cc1ccc2c(c1)OCCO2 do in these assays?
12-LOX inh: 8.9µM*

Results for Cc1cccc(/C=N/Nc2ccc(Cl)c(Cl)c2)c1 ?
12-LOX inh: 5.6µM*

What do the screens show for `Cc1ccc(NC(=S)NNc2ccc([N+](=O)[O-])cc2S(=O)(=O)Nc2ccccc2C(=O)O)cc1C`?
Apoferritin bind: 4%; GRP78 ERSR act: -4%; 12-LOX inh: 10µM*; mIDH1 inhibitor: -3%; TrxR1 substrate: -10%; rTrxR1 inhibitor: inconclusive

What do the screens show for `COc1ccc(C#Cc2cnc(Cl)c3cncnc23)cc1OC`?
TrxR1 substrate: 12%; rTrxR1 inhibitor: -18%

Results for Cc1occc1C(=O)NCc1ccccc1F ?
Apoferritin bind: -12%; GRP78 ERSR act: -3%; 12-LOX inh: -19%; mIDH1 inhibitor: 0%; TrxR1 substrate: 9%; rTrxR1 inhibitor: 10µM*

Results for O=C(COc1ccccc1)Nc1ccc(-c2nnc3n2CCCC3)cc1 ?
12-LOX inh: 28µM*

What do the screens show for `COc1ccc(CNC(=O)CC[C@H]2CNC(=O)[C@@H]3[C@@H](CCN3Cc3ccc(OC)cc3)N2C)cc1`?
12-LOX inh: 41%

What do the screens show for `Cc1cc(C)c2sc(N(CCN(C)C)C(=O)CCS(=O)(=O)c3ccccc3)nc2c1`?
Apoferritin bind: -13%; GRP78 ERSR act: -2%; 12-LOX inh: 29%; mIDH1 inhibitor: 1%; TrxR1 substrate: -1%; rTrxR1 inhibitor: inconclusive
